Test results taken from PubChem BioAssay AID1159580 (chemical genetic matrix, 2015).
Where “and” joins values, the source holds several entries; their conditions need not be identical. Identical values can stand only once. The campaign covered roughly 5,500 compounds. About 2,000 (36%) were called active. About 18% were inconclusive and are not listed. Rule as the data show it: active = normalized growth mostly below about 0.91 (no sharp cut-off); inconclusive = no clear call, values can overlap the other calls; inactive = mostly above about 0.92. The list shows a part of the results.

Assay: chemical genetic growth profiling, strain panel (AID 1159580);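 also: tested at 20 µM; growth read once vehicle control cultures reached saturation at 30 °C; 1 = growth at the plate median or of vehicle wells; lower values mean less growth of the strain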
Conditions: S. cerevisiae deletion strains, growth OD

Measured: normalized growth

C[C@@H]1CCC2[C@](C)(CO)[C@@H](O)CC[C@]2(C)[C@@]12CC[C@@](CO)(CCO)O2 (stereo partly specified)
inactive: locus YAL021C, strain ccr4, hits give low values 0.991 | locus YAL026C, strain drs2, hits give low values 0.985 | locus YAL030W, strain snc1, hits give low values 0.987 | locus YBL061C, strain skt5, hits give low values 0.967 | locus YBR009C, strain hhf1, hits give low values 0.977 | locus YBR021W, strain FUR4, hits give low values 0.998 | locus YBR023C, strain chs3, hits give low values 0.983 | locus YBR171W, strain sec66, hits give low values 0.965 | locus YBR229C, strain ROT2, hits give low values 0.997 | locus YBR231C, strain swc5, hits give low values 0.997 | locus YBR279W, strain paf1, hits give low values 0.991 | locus YCL011C, strain gbp2, hits give low values 0.994 | locus YCL016C, strain dcc1, hits give low values 0.989 | locus YCL029C, strain bik1, hits give low values 0.986 | locus YCL061C, strain MRC1, hits give low values 0.975 | locus YCL069W, strain vba3, hits give low values 0.979 | locus YCR088W, strain abp1, hits give low values 0.979 | locus YDL005C, strain med2, hits give low values 0.972 | locus YDL035C, strain GPR1, hits give low values 1.02 | locus YDL040C, strain nat1, hits give low values 0.972 | locus YDL074C, strain BRE1, hits give low values 1 | locus YDL101C, strain DUN1, hits give low values 1 | locus YDL134C, strain PPH21, hits give low values 1.04 | locus YDL185W, strain tfp1, hits give low values 0.987 | locus YDL192W, strain arf1, hits give low values 0.994 | locus YDR001C, strain nth1, hits give low values 0.986 | locus YDR069C, strain doa4, hits give low values 0.963 | locus YDR101C, strain arx1, hits give low values 0.995 | locus YDR137W, strain rgp1, hits give low values 1.01 | locus YDR159W, strain sac3, hits give low values 0.933 | locus YDR162C, strain NBP2, hits give low values 1.06 | locus YDR195W, strain ref2 0.959 | locus YDR297W, strain sur2, hits give low values 0.996 | locus YDR318W, strain mcm21, hits give low values 0.994 | locus YDR334W, strain swr1, hits give low values 0.976 | locus YDR335W, strain msn5, hits give low values 0.978 | locus YDR388W, hits give low values 0.974 | locus YDR392W, strain spt3, hits give low values 0.975 | locus YDR502C, strain sam2, hits give low values 1.01 | locus YEL003W, strain gim4, hits give low values 0.974 | locus YEL037C, strain rad23, hits give low values 0.968 | locus YEL061C, strain CIN8 (second series), hits give low values 0.98 | locus YEL061C, strain CIN8, hits give low values 1.01 | locus YER015W, strain faa2, hits give low values 0.99 | locus YER016W, strain bim1, hits give low values 0.981 | locus YER110C, hits give low values 0.983 | locus YER111C, strain swi4, hits give low values 0.959 | locus YER155C, strain BEM2 (second series), hits give low values 0.958 | locus YER155C, strain BEM2, hits give low values 0.993 | locus YER167W, strain BCK2, hits give low values 1 | locus YFR010W, strain ubp6, hits give low values 0.957 | locus YGL078C, strain dbp3, hits give low values 0.985 | locus YGL086W, strain mad1, hits give low values 1.03 | locus YGL167C, strain pmr1, hits give low values 0.976 | locus YGL173C, strain kem1, hits give low values 0.979 | locus YGL227W, strain vid30, hits give low values 0.978 | locus YGL240W, strain doc1, hits give low values 0.966 | locus YGL248W, strain PDE1, hits give low values 1 | locus YGL253W, strain hxk2, hits give low values 0.944 | locus YGR078C, strain PAC10, hits give low values 1.03 | locus YGR135W, strain pre9, hits give low values 0.983 | locus YGR229C, strain SMI1, hits give low values 1.04 | locus YGR252W, strain gcn5, hits give low values 1.02 | locus YHR013C, strain ard1, hits give low values 0.959 | locus YHR027C, strain rpn1, hits give low values 0.983 | locus YHR030C, strain SLT2, hits give low values 1 and 0.991 | locus YHR079C, strain IRE1 (second series), hits give low values 0.981 | locus YHR079C, strain IRE1, hits give low values 0.99 | locus YHR094C, strain hxt1, hits give low values 0.982 | locus YHR129C, strain ARP1, hits give low values 1 | locus YHR142W, strain chs7, hits give low values 0.977 | locus YHR200W, strain rpn10, hits give low values 0.985 | locus YIL066C, strain RNR3, hits give low values 1.02 | locus YIL073C, strain SPO22, hits give low values 0.979 | locus YIL125W, strain kgd1, hits give low values 0.975 | locus YIR030C, strain dcg1, hits give low values 0.991 | locus YJL092W, strain hpr5, hits give low values 0.977 | locus YJL095W, strain BCK1 (second series), hits give low values 0.983 | locus YJL095W, strain BCK1, hits give low values 1.04 and 0.955 | locus YJL115W, strain asf1, hits give low values 0.986 | locus YJL129C, strain trk1, hits give low values 0.966 | locus YJL134W, strain LCB3, hits give low values 0.991 | locus YJL154C, strain vps35, hits give low values 0.982 | locus YJL164C, strain tpk1, hits give low values 1 | locus YJL166W, strain qcr8, hits give low values 0.98 | locus YJL168C, strain set2, hits give low values 0.989 | locus YJL187C, strain SWE1 (second series), hits give low values 1 | locus YJL187C, strain SWE1, hits give low values 0.981 | locus YJR043C, strain POL32, hits give low values 1.04 | locus YJR066W, strain TOR1, hits give low values 0.976 | locus YJR075W, strain HOC1, hits give low values 1.04 | locus YKL009W, strain mrt4, hits give low values 0.976 | locus YKL068W, hits give low values 0.986 | locus YKL085W, strain MDH1 (second series), hits give low values 0.99 | locus YKL085W, strain MDH1, hits give low values 0.99 | locus YKL160W, strain elf1, hits give low values 0.988 | locus YKR001C, strain vps1, hits give low values 1.01 | locus YKR026C, strain gcn3, hits give low values 0.978 | locus YKR091W, strain srl3, hits give low values 0.988 | locus YLL001W, strain dnm1, hits give low values 0.991 | locus YLL026W, hits give low values 0.982 | locus YLL041C, strain sdh2, hits give low values 0.977 | locus YLR027C, strain aat2, hits give low values 0.98 | locus YLR039C, strain RIC1, hits give low values 1.09 | locus YLR058C, strain SHM2, hits give low values 1 | locus YLR102C, strain apc9, hits give low values 0.977 | locus YLR113W, strain HOG1, hits give low values 0.991 | locus YLR221C, strain rsa3, hits give low values 0.953 | locus YLR258W, strain gsy2, hits give low values 0.969 | locus YLR262C, strain YPT6 (second series), hits give low values 1.01 | locus YLR262C, strain YPT6, hits give low values 1.09 | locus YLR268W, strain sec22, hits give low values 0.996 | locus YLR320W, strain mms22, hits give low values 0.971 | locus YLR330W, strain CHS5, hits give low values 0.995 | locus YLR342W, strain FKS1 (second series), hits give low values 0.995 | locus YLR342W, strain FKS1, hits give low values 0.969 | locus YLR357W, strain rsc2, hits give low values 0.95 | locus YLR370C, strain arc18, hits give low values 0.977 | locus YLR371W, strain rom2, hits give low values 0.982 | locus YLR384C, strain iki3, hits give low values 0.974 | locus YLR418C, strain cdc73, hits give low values 1.03 | locus YML016C, strain PPZ1, hits give low values 0.997 | locus YML032C, strain rad52, hits give low values 0.97 | locus YML120C, strain ndi1, hits give low values 0.992 | locus YML124C, strain tub3, hits give low values 0.993 | locus YMR058W, strain fet3, hits give low values 0.973 | locus YMR078C, strain ctf18, hits give low values 1 | locus YMR125W, strain sto1, hits give low values 0.982 | locus YMR129W, hits give low values 0.986 | locus YMR205C, strain PFK2, hits give low values 1.01 | locus YMR223W, strain ubp8, hits give low values 1 | locus YMR231W, strain pep5, hits give low values 0.951 | locus YMR307W, strain GAS1, hits give low values 1.15 | locus YNL067W, strain RPL9B, hits give low values 1.03 | locus YNL071W, strain lat1, hits give low values 0.989 | locus YNL153C, strain GIM3, hits give low values 1.04 | locus YNL183C, strain NPR1, hits give low values 0.977 | locus YNL209W, strain ssb2, hits give low values 0.992 | locus YNL233W, strain BNI4, hits give low values 1.02 | locus YNL248C, strain rpa49, hits give low values 0.976 | locus YNL250W, strain rad50, hits give low values 0.985 | locus YNL271C, strain bni1, hits give low values 1.01 | locus YNL298W, strain CLA4, hits give low values 0.968 | locus YNL307C, strain MCK1, hits give low values 0.982 | locus YNL322C, strain KRE1 (second series), hits give low values 1 | locus YNL322C, strain KRE1, hits give low values 1.01 | locus YNR049C, strain mso1, hits give low values 0.971 | locus YNR052C, strain pop2, hits give low values 0.983 | locus YOL012C, strain htz1 1.2 | locus YOL147C, strain pex11, hits give low values 0.989 | locus YOR001W, strain rrp6, hits give low values 0.956 | locus YOR061W, strain CKA2, hits give low values 1 | locus YOR069W, strain VPS5, hits give low values 0.991 | locus YOR070C, strain gyp1, hits give low values 0.973 | locus YOR080W, strain dia2, hits give low values 0.972 | locus YOR083W, strain WHI5, hits give low values 1 | locus YOR106W, strain vam3, hits give low values 1.03 | locus YOR136W, strain idh2, hits give low values 0.984 | locus YOR144C, strain elg1, hits give low values 0.999 | locus YOR184W, strain ser1, hits give low values 1.02 | locus YOR231W, strain MKK1, hits give low values 1 | locus YOR265W, strain rbl2, hits give low values 0.996 | locus YOR270C, strain vph1, hits give low values 0.971 | locus YOR290C, strain snf2, hits give low values 0.967 | locus YOR316C, strain cot1, hits give low values 0.975 | locus YPL051W, strain arl3, hits give low values 0.965 | locus YPL078C, strain atp4, hits give low values 0.995 | locus YPL106C, strain sse1, hits give low values 0.987 | locus YPL240C, strain hsp82, hits give low values 0.981 | locus YPL241C, strain CIN2, hits give low values 1.01 | locus YPL256C, strain CLN2, hits give low values 0.996 | locus YPR119W, strain clb2, hits give low values 0.997 | locus YPR141C, strain kar3, hits give low values 0.984 | locus YPR163C, strain tif3, hits give low values 0.983 | locus YPR167C, strain met16, hits give low values 1.01 | strain wtn01, hits give low values 0.98
